Assay results: PubChem BioAssay AID652065 (The Scripps Research Institute Molecular Screening Center, 2013)
Values joined by “and” are separate entries in the source; they are usually repeats but may differ in a detail not shown here. Equal entries are not always repeated. In all, about 4,300 compounds went through this assay and about 3,000 (70%) were called active.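 The calls were made as follows: active = inhibition above a per-plate cutoff, the mean inhibition of sample wells plus 3 SD (cut at about 35% in these data); inactive = the rest.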 So high a share suggests a set chosen from earlier hits. These entries were drawn from the full list. Where a structure was tested more than once in an assay, its records may differ in their call.

Assay: small molecules binding CAG repeat RNA – biochemical, fluorescence, confirmation (AID 652065);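 also: loss of TO-PRO-1 fluorescence as compound displaces dye from 1x1 AA loop RNA; 0% = DMSO only wells and 100% = 100 µM mitoxantrone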
Conditions: r(CAG) RNA repeat, TO-PRO-1 dye displacement fluorescence; at 3 µM; stronger effect = higher value

inhibition, active:
Cc1ccc2cc(/C=N/Nc3ccc(C(=O)O)cc3)c(Cl)nc2c1 46.6%, O=C(Cc1ccccc1)Nc1ccc(C(=O)Nc2ccccc2C(=O)O)cc1 50.5%, COc1cccc2sc(NNC(=O)c3nc4ccccc4s3)nc12 85%, Cc1ccc(S(=O)(=O)N2[C@@H](c3ccccc3F)C(C(=O)O)=CC[C@H]2c2ccc(Cl)cc2)cc1 64.8%, Cc1ccc(Nc2nc(CSc3nnnn3-c3ccccc3)cc(=O)[nH]2)cc1 50.7%, Cc1ccc(N=C2NC(=O)/C(=C/C=C/c3ccco3)S2)cc1C 48.9%, Cc1c(C)c2c(OCC(=O)N[C@@H](C(=O)O)c3ccccc3)cc3c(c2oc1=O)CCC(C)(C)O3 46.1%, COc1ccc(NS(=O)(=O)c2cc(C(=O)Nc3ccccc3C(=O)O)ccc2C)cc1 52%, Cc1ccc(C)c(Cn2nnc3c(=O)[nH]c(C(=O)Nc4ccc(F)cc4)nc32)c1 43.2%, Cc1ccc([C@@H]2CC=C(C(=O)O)[C@H](c3cccc(Cl)c3)N2S(=O)(=O)c2ccc(C)cc2)cc1 80.4%, O=C(O)c1ccc(N/N=C/c2cn(-c3ccccc3)nc2-c2cccs2)cc1 61.1%, O=C(O)c1ccc(NN=CC2=C(N3CCOCC3)/C(=C/c3ccccc3)CC2)cc1 70.3%, CC1(C(=O)NS(=O)(=O)c2ccc3ccccc3c2)CCN1C(=O)C1(c2ccc(Cl)cc2)CCC1 (stereo not drawn) 72%, COc1ccccc1/C=C/C=N/n1c(-c2ccc(Cl)cc2Cl)n[nH]c1=S 42.1%, O=C(NNc1c2ccccc2nc2ccccc12)c1cc2ccccc2cc1O 45.6%, N#Cc1c(NC(=O)C2CC(Cl)=CCC2C(=O)O)sc2c1CCCCC2 (stereo not drawn) 38%, Cc1ccc(-n2c(SCC(=O)Nc3ccc(S(=O)(=O)Nc4nccs4)cc3)nnc2-c2cccnc2)cc1 58.8%, Cc1cc(N2C(=O)C(O)=C(C(=O)c3ccc(C)o3)C2c2ccc(OCc3ccccc3)cc2)no1 (stereo not drawn) 64.8%, Cc1cc(/C=C2/C(=N)N3C(=NC2=O)SN=C3S(C)(=O)=O)c(C)n1-c1ccccc1 81.7%, NC(c1ccccc1)c1csc(NC(=O)Nc2cccc(C(F)(F)F)c2)n1 (stereo not drawn) 59.1%, O=[N+]([O-])c1cc(Cl)cc(/C=N/NC(=S)Nc2cc(S(=O)(=O)N3CCOCC3)ccc2Cl)c1O 95.4%, CCOc1ccc(-n2c(SCC(=O)Nc3cc(C(=O)O)ccc3Cl)nc3ccccc3c2=O)cc1 52.9%, O=S(=O)(Nc1ccc(O)c2ccccc12)c1ccc(OC(F)(F)F)cc1 52.9%, COc1ccc(-c2cc(C(=O)NC(Cc3c[nH]c4ccccc34)C(=O)O)c(C)o2)cc1OC (stereo not drawn) 61.4%, CCc1nnc(NS(=O)(=O)c2ccc(NC(=O)c3cccc(OC(F)(F)C(F)F)c3)cc2)s1 56.7%, CC(C)c1ccc(Nc2nnc(SCC(=O)c3nnc(-c4ccccc4)o3)s2)cc1 56.2%, COC(=O)c1c(NC(=O)C2CC(C)=C(C)CC2C(=O)O)sc2c1CCCCC2 (stereo not drawn) 66.4%, O=C1/C(=C/c2ccc(F)cc2)SC(=S)N1NS(=O)(=O)c1ccccc1 53.6%, Cc1ccc(SC(CC(=O)c2ccc(C(C)(C)C)cc2)C(=O)O)cc1 (stereo not drawn) 44.7%, CCOC(=O)c1c(NC(=O)C2CC=CCC2C(=O)O)sc(C)c1CC (stereo not drawn) 37.1%, Cc1ccc(C(=O)O)cc1-c1ccc(/C=C2\SC(=O)N(CC(=O)Nc3ccc4c(c3)OCO4)C2=O)o1 85.1%, CC(C(=O)Nc1ccc(O)c(C(=O)O)c1)N1C(=O)/C(=C/c2cccs2)SC1=S (stereo not drawn) 75.9%

inhibition, 29.9% (inactive) and 46.4% (active):
CCN1C(=O)/C(=C2/Sc3ccccc3N2CCCS(=O)(=O)O)SC1=S

inhibition, inactive:
Cc1ccc(NC(=O)CSc2sc3c(O)cc(=O)[nH]c3c2C#N)cc1C 27.9%, O=C(Nc1cccc(Cl)c1)Nc1ccccc1NS(=O)(=O)c1cccs1 34.4%, CC1(C(=O)NS(=O)(=O)c2ccccc2)CCN1C(=O)Cc1ccc(-c2ccccc2)cc1 (stereo not drawn) 34.1%, CC(=O)N(c1ccc2oc(=O)sc2c1)S(=O)(=O)c1ccc(C)cc1 5.58%, CC(=O)Nc1ccc(S(=O)(=O)N(CCc2ccccc2)CC(=O)N/N=C/c2ccc(C(=O)O)cc2)cc1 28.1%, CC(C)=CCCC1(C)C=Cc2c(ccc3c2[nH]c2cc(O)c(C)cc23)O1 (stereo not drawn) 30.6%, NS(=O)(=O)c1ccc(NC2=CC(c3ccc(F)cc3)N(c3ccc(S(N)(=O)=O)cc3)C2=O)cc1 (stereo not drawn) 12.6%, COc1ccc(C(N)c2csc(NC(=O)Nc3cccc(C(F)(F)F)c3)n2)cc1 (stereo not drawn) 25.6%, Cc1ccc(S(=O)(=O)Nc2nc3ccccc3s2)cc1[N+](=O)[O-] 29.7%, COc1cc(/C=C2/C(=O)NN(c3cccc(Cl)c3)C2=O)cc(Br)c1O 24.5%, Cc1cccc(C)c1NC(=O)C(c1ccc(C(F)(F)F)cc1)n1c(=O)c(-c2ccco2)nc2ccccc21 (stereo not drawn) 26.2%, COc1ccc(S(=O)(=O)NC(=O)C2(C)CCN2C(=O)c2ccccc2CCc2ccccc2)cc1 (stereo not drawn) 34%, Cc1ccccc1-n1c(SCC(=O)Nc2cccc3ccccc23)nc(O)cc1=O 14.2%, O=C(COC(=O)c1ccc(NS(=O)(=O)c2cccs2)cc1O)Nc1ccc(F)cc1 23.1%, Cc1cc2nc(-c3ccco3)c(Cc3cccc(F)c3)n2c(C)c1Br 30.1%
